In PubChem BioAssay (EPA / NIEHS) one finds outcome and AC50 data, which are given here for eight molecules.

The source made the active and inactive calls. How the source made its calls: active means hit-call score of the fitted dose curve at least 0.9, where 1 is the maximum; inactive means score below 0.9.

Read-out in assay [1]: Tumor necrosis factor receptor superfamily member 6 (Homo sapiens) (UniProt P25445)
Description: LTEA_HepaRG_FAS: Life Technologies and Expression Analysis (LTEA) Assay for Fas cell surface death receptor (FAS) using HepaRG (AID 2283447). As to conditions: mRNA level, 48 h; actives raise or lower the signal. A digest of the protocol:
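Differentiated HepaRG cells in serum-free induction medium were exposed 48 h to 8 half-log concentrations up to 100 uM in 0.5% DMSO, in duplicate. FAS mRNA was measured by qRT-PCR normalised to ACTB, GAPDH and POLR2A; bidirectional fit versus DMSO.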

Read-out in assay [2]: Fatty acid synthase (Homo sapiens) (UniProt P49327)
Description: LTEA_HepaRG_FASN: Life Technologies and Expression Analysis (LTEA) Assay for Fatty Acid Synthase (FASN) using HepaRG (AID 2283448).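 On AC50: differentiated human HepaRG liver cells in serum-free induction medium.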 Particulars: mRNA level, 48 h; actives raise or lower the signal. The gist of the method:
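Cells were plated, cultured 48 h, switched to serum-free induction medium, then dosed in duplicate (max 100 uM, half-log dilutions, 0.5% DMSO) for 48 h. RNA was then isolated and FASN quantified by qRT-PCR.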

Read-out in assay [3]: Cyclin D2 (CCND2), CCND2 (gene 894)
Description: LTEA_HepaRG_CCND2: Life Technologies and Expression Analysis (LTEA) Assay for Cyclin D2 (CCND2) using HepaRG (AID 2283449).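 Further: CCND2 transcript measured by TaqMan qRT-PCR and normalised to three housekeeping genes.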 Particulars: mRNA level, 48 h; actives raise or lower the signal. The gist of the method: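 HepaRG, 48 h dosing, 8-pt half-log curve from 100 uM, 0.5% DMSO; duplicate wells. Readout: CCND2 transcript by microfluidic qRT-PCR, housekeeping-normalised; bidirectional fit vs DMSO baseline.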

Read-out in assay [4]: Cyclin Dependent Kinase Inhibitor 1A (CDKN1A), CDKN1A (gene 1026)
Description: LTEA_HepaRG_CDKN1A: Life Technologies and Expression Analysis (LTEA) Assay for Cyclin Dependent Kinase Inhibitor 1A (CDKN1A) using HepaRG (AID 2283450). Particulars: mRNA level, 48 h; actives raise or lower the signal. The gist of the method:
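Read-out is CDKN1A mRNA by TaqMan qRT-PCR, normalized to three housekeeping genes and fitted in both directions against the DMSO baseline. Human HepaRG cells were treated 48 h with test chemicals up to 100 uM in half-log steps, 0.5% DMSO.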

Read-out in assay [5]: catalase (CAT), CAT (gene 847)
Description: LTEA_HepaRG_CAT: Life Technologies and Expression Analysis (LTEA) Assay for catalase (CAT) using HepaRG (AID 2283452). Particulars: mRNA level, 48 h; actives raise or lower the signal. The gist of the method:
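HepaRG cells in serum-free induction medium, 0.5% DMSO vehicle, exposed 48 h in duplicate over 8 half-log concentrations from 100 uM. CAT mRNA measured by qRT-PCR, normalized to ACTB, GAPDH, POLR2A; bidirectional fit versus DMSO.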

Read-out in assay [6]: flavin-containing dimethylaniline monooxygenases 3 (FMO3), FMO3 (gene 2328)
Description: LTEA_HepaRG_FMO3: Life Technologies and Expression Analysis (LTEA) Assay for flavin-containing dimethylaniline monooxygenases 3 (FMO3) using HepaRG (AID 2283453).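 On AC50: differentiated human HepaRG liver cells in serum-free induction medium.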 Particulars: mRNA level, 48 h; actives raise or lower the signal. The gist of the method: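 FMO3 transcript quantified by TaqMan qRT-PCR against three housekeeping genes after 48 h chemical exposure of HepaRG cells. Eight-point half-log series, top 100 uM, 0.5% DMSO vehicle; phenobarbital 1mM induction control; up- or down-regulation fitted.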

Read-out in assay [7]: Forkhead box O1 (FOXO1), FOXO1 (gene 2308)
Description: LTEA_HepaRG_FOXO1: Life Technologies and Expression Analysis (LTEA) Assay for Forkhead box O1 (FOXO1) using HepaRG (AID 2283456). Particulars: mRNA level, 48 h; actives raise or lower the signal. The gist of the method:
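HepaRG, 48 h exposure, 8-pt half-log series from 100 uM in 0.5% DMSO, duplicates; Fluidigm qRT-PCR mRNA, housekeeping-normalised; bidirectional fit vs DMSO baseline.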

Read-out in assay [8]: growth arrest and DNA damage 45 (GADD45A), GADD45A (gene 1647)
Description: LTEA_HepaRG_GADD45A: Life Technologies and Expression Analysis (LTEA) Assay for growth arrest and DNA damage 45 (GADD45A) using HepaRG (AID 2283458). As to conditions: mRNA level, 48 h; actives raise or lower the signal. A digest of the protocol: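 Transcript induction or loss, quantified by TaqMan qRT-PCR against three housekeeping genes, is the read-out. HepaRG cells received chemicals for 48 h across eight half-log concentrations from 100 uM in 0.5% DMSO; gain and loss fitted relative to DMSO.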

Read-out in assay [9]: Forkhead box O3 (FOXO3), FOXO3 (gene 2309)
Description: LTEA_HepaRG_FOXO3: Life Technologies and Expression Analysis (LTEA) Assay for Forkhead box O3 (FOXO3) using HepaRG (AID 2283459). As to conditions: mRNA level, 48 h; actives raise or lower the signal. The gist of the method:
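qRT-PCR readout of FOXO3 transcript, normalized to three housekeeping genes (ACTB, GAPDH, POLR2A); gain or loss fitted against 0.5% DMSO vehicle. HepaRG cells, 48 h chemical exposure, 8-point half-log series, top 100 uM.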

Read-out in assay [10]: ABC Transporter (ABCB1), ABCB1 (gene 5243)
Description: LTEA_HepaRG_ABCB1: Life Technologies and Expression Analysis (LTEA) Assay for ABC Transporter (ABCB1) using HepaRG (AID 2283460). As to conditions: mRNA level, 48 h; actives raise or lower the signal. A digest of the protocol: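 HepaRG, 48 h exposure, 8-pt half-log series from 100 uM, 0.5% DMSO vehicle, duplicates. Readout: ABCB1 transcript by Fluidigm TaqMan qRT-PCR, housekeeping-normalized; bidirectional curve fit vs DMSO baseline.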

Read-out in assay [11]: Cytochrome P450 (CYP1A1), CYP1A1 (gene 1543)
Description: LTEA_HepaRG_CYP1A1: Life Technologies and Expression Analysis (LTEA) Assay for Cytochrome P450 (CYP1A1) using HepaRG (AID 2283454). Particulars: mRNA level, 48 h; actives raise or lower the signal. The gist of the method: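 HepaRG, 48 h post-plating switched to serum-free induction medium; 8-pt conc-response (top 100 uM, half-log, 0.5% DMSO), duplicates, 48 h. Lysis in RLT, TaqMan qRT-PCR for CYP1A1; gain or loss vs DMSO.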

Read-out in assay [12]: CFLAR gene, CFLAR (gene 8837)
Description: LTEA_HepaRG_CFLAR: Life Technologies and Expression Analysis (LTEA) Assay for CFLAR gene using HepaRG (AID 2283455). Particulars: mRNA level, 48 h; actives raise or lower the signal. A digest of the protocol: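 qRT-PCR read-out (Fluidigm/TaqMan) of CFLAR mRNA, normalized to three housekeeping genes, in differentiated human HepaRG cells after 48 h chemical exposure; 8-point half-log series from 100 uM in 0.5% DMSO; bidirectional curve fitting versus DMSO.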

A short description of assay [13]: CEETOX_H295R_CORTIC: CeeTox H295R High-throughput Steroidogenesis Assay for Corticosterone (CORTIC) (AID 2283437).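 Further: corticosterone secreted into medium quantified by mass spectrometry.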 Particulars: actives raise or lower the signal. A digest of the protocol:
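48 h forskolin (10 uM) prestim, then 48 h chemical exposure, final DMSO 0.1%. Readout: corticosterone in medium by LC-MS/MS after MTBE extraction. Gain/loss fit vs DMSO; MTT viability in same wells.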

Assay [14] can be described thus: CEETOX_H295R_CORTISOL: CeeTox H295R High-throughput Steroidogenesis Assay for Cortisol (AID 2283438). As to conditions: actives raise or lower the signal. A digest of the protocol: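 Cortisol synthesis by H295R cells is measured 48 h after chemical dosing, following a 48 h stimulation with 10 uM forskolin. Hormone is extracted and quantified by HPLC-MS/MS, and activity is fitted bidirectionally against the DMSO control.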

The nature of assay [15]: CEETOX_H295R_DOC: CeeTox H295R High-throughput Steroidogenesis Assay for DOC (AID 2283439). As to conditions: actives raise or lower the signal. The gist of the method: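 Steps: seed H295R, adhere overnight; 10 uM forskolin 48 h; replace with chemical medium (0.1% DMSO) 48 h; collect medium, MTBE extraction, HPLC-MS/MS for DOC. Viability then checked by MTT; cytotoxic chemicals diluted until viability ≥70%.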

Assay [16] can be described thus: CEETOX_H295R_ESTRADIOL: CeeTox H295R High-throughput Steroidogenesis Assay for Estradiol (AID 2283440).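 Further: estradiol secreted into medium quantified by LC-MS/MS after dansyl derivatisation.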 Particulars: actives raise or lower the signal. The gist of the method:
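Estradiol secreted into the medium was measured by tandem mass spectrometry after liquid-liquid extraction and dansylation. Human H295R cells had been forskolin-primed (10 uM, 48 h) before a 48 h chemical exposure with 0.1% DMSO.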

Assay [17] in a line: CEETOX_H295R_ESTRONE: CeeTox H295R High-throughput Steroidogenesis Assay for Estrone (AID 2283441).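 On AC50: human adrenal H295R cells prestimulated with forskolin for two days.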 As to conditions: actives raise or lower the signal. The gist of the method: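 Estrone secreted into medium quantified by LC-MS/MS after dansyl chloride derivatization, following 48 h chemical exposure (0.1% DMSO final) of forskolin-prestimulated (10 uM, 48 h) H295R cells; gain or loss fitted against DMSO; MTT viability in same wells.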

Assay [18] can be described thus: CEETOX_H295R_PROG: CeeTox H295R High-throughput Steroidogenesis Assay for Progesterone (PROG) (AID 2283442).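 On AC50: human H295R adrenal cells primed with 10 µM forskolin before dosing; progesterone secreted into medium by H295R cells measured by HPLC-MS/MS.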 As to conditions: actives raise or lower the signal. The gist of the method:
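Steps: seed H295R cells and let them adhere overnight; prime 48 h with 10 uM forskolin; dose with compound in DMSO at 0.1% final for 48 h; extract medium steroids with MTBE; measure progesterone by LC-MS/MS. MTT viability was run in the same wells.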

Assay [19] is described as follows: CEETOX_H295R_TESTO: CeeTox H295R High-throughput Steroidogenesis Assay for Testosterone (TESTO) (AID 2283457). Particulars: actives raise or lower the signal. A digest of the protocol:
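H295R, passage ≤10, 48 h dosing; media extracted with MTBE → HPLC-MS/MS for testosterone; 7-pt standard curve sets LLOQ/ULOQ; bidirectional fit vs DMSO; MTT viability same wells.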

Read-out in assay [20]: Cyclin D1 (CCND1), CCND1 (gene 595)
Description: LTEA_HepaRG_CCND1: Life Technologies and Expression Analysis (LTEA) Assay for Cyclin D1 (CCND1) using HepaRG (AID 2283451). Particulars: mRNA level, 48 h; actives raise or lower the signal. A digest of the protocol: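 HepaRG plated 48 h, medium switched to serum-free induction medium, chemicals added in duplicate (top 100 uM, half-log steps, 0.5% DMSO) for 48 h, cells lysed, RNA measured by TaqMan qRT-PCR.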

Sequence of Fatty acid synthase (Homo sapiens) (P49327 whole entry, looked up): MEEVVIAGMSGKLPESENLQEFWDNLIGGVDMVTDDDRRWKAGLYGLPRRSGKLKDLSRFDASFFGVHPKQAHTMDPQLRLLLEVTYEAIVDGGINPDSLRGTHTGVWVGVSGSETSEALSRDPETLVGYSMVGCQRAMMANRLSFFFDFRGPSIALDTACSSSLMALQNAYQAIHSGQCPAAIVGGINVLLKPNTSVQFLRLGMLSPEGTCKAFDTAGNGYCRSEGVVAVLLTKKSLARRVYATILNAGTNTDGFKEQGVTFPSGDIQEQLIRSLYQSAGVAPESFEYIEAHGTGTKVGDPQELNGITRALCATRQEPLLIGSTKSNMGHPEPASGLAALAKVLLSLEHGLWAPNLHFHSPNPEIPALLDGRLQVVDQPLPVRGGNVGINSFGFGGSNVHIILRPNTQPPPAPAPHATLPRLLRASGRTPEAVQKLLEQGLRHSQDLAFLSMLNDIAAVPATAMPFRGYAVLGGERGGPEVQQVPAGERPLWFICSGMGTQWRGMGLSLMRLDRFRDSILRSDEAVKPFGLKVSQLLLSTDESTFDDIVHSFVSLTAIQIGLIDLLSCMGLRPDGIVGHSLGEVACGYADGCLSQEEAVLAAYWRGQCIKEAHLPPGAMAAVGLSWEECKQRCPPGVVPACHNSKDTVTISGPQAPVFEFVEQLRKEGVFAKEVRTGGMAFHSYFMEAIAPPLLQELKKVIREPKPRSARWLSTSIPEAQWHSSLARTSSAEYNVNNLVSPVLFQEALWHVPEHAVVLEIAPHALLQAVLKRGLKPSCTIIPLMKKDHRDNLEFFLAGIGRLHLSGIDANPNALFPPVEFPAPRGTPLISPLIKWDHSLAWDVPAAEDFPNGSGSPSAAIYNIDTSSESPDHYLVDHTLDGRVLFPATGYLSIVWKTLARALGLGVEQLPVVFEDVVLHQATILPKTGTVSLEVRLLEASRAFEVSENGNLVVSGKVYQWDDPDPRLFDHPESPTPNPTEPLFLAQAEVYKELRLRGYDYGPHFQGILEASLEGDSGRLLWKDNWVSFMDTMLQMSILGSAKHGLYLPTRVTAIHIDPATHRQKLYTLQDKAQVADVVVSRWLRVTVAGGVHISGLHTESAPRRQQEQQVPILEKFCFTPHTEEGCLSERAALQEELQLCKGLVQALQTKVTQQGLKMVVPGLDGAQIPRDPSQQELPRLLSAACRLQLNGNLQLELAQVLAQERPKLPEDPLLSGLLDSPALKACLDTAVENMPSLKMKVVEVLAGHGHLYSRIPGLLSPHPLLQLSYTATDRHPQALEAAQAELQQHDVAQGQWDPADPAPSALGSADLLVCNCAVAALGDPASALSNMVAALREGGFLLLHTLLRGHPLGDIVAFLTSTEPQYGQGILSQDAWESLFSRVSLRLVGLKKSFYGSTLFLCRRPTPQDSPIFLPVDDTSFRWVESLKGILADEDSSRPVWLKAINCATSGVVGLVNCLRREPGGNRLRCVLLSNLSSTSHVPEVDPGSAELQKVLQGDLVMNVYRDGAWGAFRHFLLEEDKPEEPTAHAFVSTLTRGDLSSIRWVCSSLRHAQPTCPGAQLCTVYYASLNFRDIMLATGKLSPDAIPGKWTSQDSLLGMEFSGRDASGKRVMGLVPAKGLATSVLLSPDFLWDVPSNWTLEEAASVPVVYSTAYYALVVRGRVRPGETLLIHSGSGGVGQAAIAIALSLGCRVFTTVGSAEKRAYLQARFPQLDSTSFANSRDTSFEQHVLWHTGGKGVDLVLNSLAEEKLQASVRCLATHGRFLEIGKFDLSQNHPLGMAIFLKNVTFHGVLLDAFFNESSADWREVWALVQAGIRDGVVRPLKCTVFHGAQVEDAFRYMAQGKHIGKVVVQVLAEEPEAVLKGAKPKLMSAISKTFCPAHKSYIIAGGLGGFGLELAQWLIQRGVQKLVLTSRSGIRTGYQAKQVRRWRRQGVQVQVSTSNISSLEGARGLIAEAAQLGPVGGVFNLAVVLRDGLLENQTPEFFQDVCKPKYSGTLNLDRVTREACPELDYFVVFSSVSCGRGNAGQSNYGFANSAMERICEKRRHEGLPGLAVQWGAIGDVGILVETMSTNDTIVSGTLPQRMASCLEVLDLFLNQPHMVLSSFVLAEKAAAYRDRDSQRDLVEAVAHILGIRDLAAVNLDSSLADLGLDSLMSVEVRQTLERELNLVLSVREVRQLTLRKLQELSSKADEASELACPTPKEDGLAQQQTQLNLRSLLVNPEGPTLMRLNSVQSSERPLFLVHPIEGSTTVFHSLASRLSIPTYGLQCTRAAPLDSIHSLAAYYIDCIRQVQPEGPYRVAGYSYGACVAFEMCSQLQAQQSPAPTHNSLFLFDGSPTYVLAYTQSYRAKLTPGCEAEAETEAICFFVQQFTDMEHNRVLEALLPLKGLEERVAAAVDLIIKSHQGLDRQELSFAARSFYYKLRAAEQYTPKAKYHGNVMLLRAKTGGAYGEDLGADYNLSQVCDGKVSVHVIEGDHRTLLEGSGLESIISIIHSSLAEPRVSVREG

As for `CCCCCOC(C)=O`, the outcome in assay [1], in assay [2], in [3], in [4], in assay [5] and in [6] was inactive. For the same molecule, the molecule was called inactive in [7], in assay [8], in [9] and in [10].

`NC(N)=O`: the molecule was classed as inactive in assay [1], in [2], in assay [3], in assay [4], in assay [5] and in assay [6]. The outcome in [12], in assay [7], in assay [8], in [9] and in assay [10] was inactive. Moreover, the AC50 in assay [11] is 81.8 µM (active).

With `CCCOc1ccc(S(=O)(=O)N2CCN(CC)CC2)cc1-c1nc2c(CC)n(Cc3ccccn3)nc2c(=O)[nH]1`, the outcome in assay [13], in [14], in assay [15], in assay [16], in assay [17] and in assay [18] was inactive. The molecule was called inactive in [1], in [3], in assay [4], in [5], in assay [6] and in assay [12]. Moreover, the outcome in [7], in assay [8] and in [9] was inactive. For the same molecule, the values for the half-maximal activity concentration (AC50) in assay [2] and in assay [10] were 50 µM (active) and 2.87 µM (active), respectively.

Regarding `C[C@]12C=CC(=O)C=C1CC[C@H]1[C@@H]3C[C@@H](O)[C@](O)(C(=O)CO)[C@@]3(C)C[C@H](O)[C@@]12F`, the AC50 in [13] is 19.8 µM (active); in assay [15], 11.2 µM (active). The molecule was called inactive in assay [14], in assay [18], in assay [1], in assay [3], in assay [4] and in [5]. The call in assay [6], in [7], in assay [8], in assay [9] and in assay [10] was inactive.

As for `CCN(CC)C(=S)SSC(=S)N(CC)CC`, the molecule was called inactive in assay [13], in assay [14], in assay [15], in [16], in [17] and in assay [18]. Also, the molecule was called inactive in assay [1], in [2], in assay [3], in [4], in assay [5] and in [6]. Further, the result in assay [12], in assay [7], in assay [19], in assay [8], in assay [9] and in [10] was inactive. Besides, the AC50 in [11] is 51 µM (active).

Consider `O=C1CN(N=Cc2ccc([N+](=O)[O-])o2)C(=O)N1`, for which the molecule was called inactive in [1], in assay [2], in assay [3], in assay [20], in assay [5] and in assay [12]. The call in assay [7], in assay [9] and in assay [10] was inactive. The AC50 was 81.5 µM (active) in assay [4], 73 µM (active) in assay [6] and 80.7 µM (active) in assay [8].

For the molecule `Cn1cc[nH]c1=S`, the call in [1], in assay [2], in assay [3], in assay [4], in assay [20] and in [5] was inactive. Further, the molecule was classed as inactive in assay [6], in assay [7], in assay [8], in assay [9] and in assay [10].

In the case of `CCn1nc(C)c2c1C(=O)NCC(c1ccc(O)cc1)=N2`, the outcome in assay [13], in assay [14], in [1], in assay [3], in [4] and in assay [20] was inactive. Moreover, the molecule was classed as inactive in assay [5], in [6], in [7], in [8], in assay [9] and in [10]. The AC50 in assay [15] was 50 µM (active); in assay [16], 0.18 µM (active); in assay [17], 0.185 µM (active); in assay [18], 1.91 µM (active); in assay [2], 17.1 µM (active).
